High-throughput results as filed in PubChem.
The list is not random: actives were taken first. Their share in the collection is about 8%.
Coupling enz: inhibits coupling enzyme system, counter-screen for aldolase hits; coupling enzyme system counterscreen, AmpLite Red fluorescence; AID 2472; activity change, negative = inhibition, % at 58.2 µM, hits read low; 290,000 compounds, 0.67% hits; in the data active = activity change below about -30%
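Counterscreen lacking aldolase: glyceraldehyde-3-phosphate coupling-enzyme reagent preincubated 10 min at RT with compound (at 57.5 uM final), then substrate/coupling system with AmpLite Red added; fluorescence read at 525/598 nm after 20 min RT.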
VP16 counter: inhibits Gal4-VP16 luciferase reporter, ROR gamma counter-screen; 310,000 compounds, 3.5% hits; Potency, µM (titrated, usually from 53.6 µM), for inactives: top-dose activity, negative = inhibition, actives largely listed as inhibitors; Drosophila S2 Gal4-VP16 UAS-luciferase, luminescence, 20 h;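 also: Gal4-VP16 expression switched on by copper sulfate through the metallothionein promoter; potency is read from the fitted curve at half-maximal effect; nearly all actives have a fitted effect of over 50% in size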
ELG1 repair inh: inhibitors of ELG1-dependent DNA repair in HEK293T cells. Potency, µM (highest dose often 46.1 µM), for the others: at the top dose activity change, negative = inhibition, usual class: inhibitors. HEK293T ELG1-luciferase reporter, luminescence, 16 h; DNA damage induced by 5-fluorouridine. 330,000 compounds, 2.3% hits; also: potency is read from the fitted curve at half-maximal effect; nearly all actives have a fitted effect of over 55% in size
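DMSO vehicle served as the neutral condition. Each well held 2,000 cells given 5-fluorouridine plus compound; after 16 hr at 37 °C/5% CO2, ONE-Glo was added and luciferase measured 30 min later.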
TSHR antagonist: blocks TSH signaling through the human TSH receptor; activity change, negative = inhibition, % at 11.5 µM; 330,000 compounds, 0.2% hits; TSHR-expressing cells, TSH-stimulated cAMP HTRF, 2 h; hits give low values;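 active = activity change below a set negative limit, meaning inhibition stronger than a set level, cut at about -70% in these data; inconclusive = activity change between two set negative limits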
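Competitive HTRF cAMP read-out (cryptate anti-cAMP antibody, cAMP-d2; 30 min, room temperature) in freshly harvested TSHR cells. Compounds added before TSH at EC80 (4nM final), followed by 2 hours' incubation at 37 deg C.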
RORg inh: blocks mouse ROR gamma transcriptional activity | P51450 | Drosophila S2 Gal4-RORgamma UAS-luciferase reporter, 20 h | Potency, µM (doses to about 53.6 µM), inactives show at the top dose activity change, negative = inhibition, hits mostly inhibitors | 310,000 compounds, 5.4% hits; also: potency is read from the fitted curve at half-maximal effect; nearly all actives have a fitted effect of over 60% in size
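ROR gamma transcriptional activity was tracked as Gal4-UAS luciferase output in stably transfected Drosophila Schneider cells, with compound added 1 hr before 700 uM copper sulfate induction and a 20 hr ambient-temperature incubation.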
Active calls of the source: *; ? = inconclusive; / = no result given. Unless noted, calls follow the shape of the dose curve; as a rule, active = well fitted curve in the direction sought with a large enough effect; inconclusive = small, poorly fitted or top-dose-only effect, or another doubt; inactive = no such curve, though single readings can be large; an effect the other way counts as inactive or inconclusive. % is scaled to controls: 0 for no effect and ±100 for the full control effect.

SMILES	Coupling enz	VP16 counter	ELG1 repair inh	TSHR antagonist	RORg inh
N#Cc1ccsc1NC(=O)COC(=O)c1ccc2ccccc2c1	-1	-6%	?	-6	1%
Cc1ccc(C(=O)c2ccccc2C(=O)OCC(=O)N2CC(C)CC(C)C2)cc1 (stereo unspecified)	/	/	18µM*	-6	/
O=C(NCc1cccc(Cl)c1)c1ccc(CS(=O)Cc2ccc(Cl)cc2)o1 (stereo unspecified)	0	-2%	13µM*	-4	14%
c1ccc(-c2cn3c4c(sc3n2)CCCC4)cc1	-8	6.3µM*	?	-16	3.5µM*
c1ccc(-c2csc(Nc3cccnc3)n2)nc1	-3	13%	?	-2	?
S=C(Nc1ccc(Cl)cc1)N1CCN(Cc2ccccc2)CC1	1	-28%	-3%	4	11µM*
CC(C)c1ccccc1-n1c(-c2cccnc2)n[nH]c1=S	1	-28%	25%	-6	?
CCOc1ccc(N=c2oc3cc(O)ccc3cc2C(=O)NCC2CCCO2)cc1 (stereo unspecified)	2	-27%	2.1µM*	2	?
CC(Oc1ccc2ccc(=O)oc2c1)C(=O)NCCN1CCOCC1 (stereo unspecified)	1	3%	10%	3	6%
COc1cc(/C=N/NC(=S)Nc2cccc(C(=O)O)c2)cc(OC)c1OC	4	?	14%	16	?
COc1cc(CC(=O)OCC(=O)NC2CCCCC2C)cc(OC)c1OC (stereo unspecified)	/	/	3%	0	/
CC(C)c1nnc(NC(=O)CCC(=O)NCc2ccccc2Cl)s1	/	-1%	13%	5	-8%
CC(C)Cn1c([N+](=O)[O-])nc2c1c(=O)[nH]c(=O)n2C	-31*	?	23µM*	-13	8.9µM*
COc1cc(OC)cc(C(=O)c2c(C)c(C#N)c3ccccn23)c1	0	-5%	-15%	-9	27%
Cc1csc2c(N3CCN(C(=O)c4ccc(C(C)(C)C)cc4)CC3)ncnc12	-1	?	15µM*	-25	?
O=C(NC(=S)NCCc1ccccc1)c1ccccc1F	/	?	?	-19	18µM*
CCOC(=O)N1CCN(C(=O)CSc2nc(=O)n3ccccc3n2)CC1	/	/	20%	9	/
C=CCN(CC=C)S(=O)(=O)c1ccc(NC(=S)NC(=O)/C=C/c2ccccc2)cc1	-14	-20%	?	-4	2.5µM*
CCCCNC(=O)NNc1nc(Cl)cc(C)c1C#N	0	14µM*	?	3	-26%
O=C(NCCCCCCNC(=O)c1ccncc1)c1ccncc1	0	-15%	11%	2	-1%
CC1CCC2(CC1)NC(=O)N(NC(=O)c1cccc(N(C)C)c1)C2=O (stereo unspecified)	/	/	5%	6	/
